Assay results as given in PubChem BioAssay (NCI).
This is part of a sample that, as a whole, favours compounds with a hit. Of some 79,000 tested, about 15% had one in any assay. Activity calls are given as the source filed them. Cut-off read from the data, not from the text of the source: active = growth inhibition above about 70%; inactive = the rest.

Experiments:
[1] = NCI Yeast Anticancer Drug Screen. Data for the rad52 strain (AID 147);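 note: 0% = growth of vehicle-treated control cultures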; conditions: S. cerevisiae rad52 mutant growth inhibition, active compounds read high
Procedure, shortened: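 Genetically altered yeast (DNA damage repair defect) treated with compound; inhibition calculated relative to vehicle.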

[2] = NCI Yeast Anticancer Drug Screen. Data for the wt1 strain (AID 149);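 note: 0% = growth of vehicle-treated wt1 cultures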; conditions: S. cerevisiae wt1 strain (SPY 50644) growth inhibition, active compounds read high
Procedure, shortened: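 Measured: growth of wt1 yeast under compound versus vehicle treatment, reported as inhibition.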

[3] = NCI Yeast Anticancer Drug Screen. Data for the rad50EPP+ strain (AID 151);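 note: 0% = growth of vehicle-treated control cultures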; conditions: S. cerevisiae rad50 mutant strain, active compounds read high
Procedure, shortened: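 Strain rad50EPP+; compound exposure; % growth inhibition vs vehicle.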

[4] = NCI Yeast Anticancer Drug Screen. Data for the mgt1 strain (AID 153); conditions: S. cerevisiae mgt1 mutant growth inhibition, active compounds read high
Procedure, shortened: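 Read-out: yeast growth inhibition vs vehicle control. Strain mgt1, drawn from a panel altered in DNA damage repair or cell cycle control.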

[5] = NCI Yeast Anticancer Drug Screen. Data for the rad50 strain (AID 155);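 note: 0% = growth of vehicle-only cultures of the same strain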; conditions: S. cerevisiae rad50 strain growth inhibition, active compounds read high
Procedure, shortened: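 Growth of the mutant yeast was measured after compound exposure and referenced to vehicle-treated cultures.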

[6] = NCI Yeast Anticancer Drug Screen. Data for the mec2-1 strain (AID 157); conditions: S. cerevisiae mec2-1 strain, active compounds read high
Procedure, shortened: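 Cells of the genetically defined mec2-1 yeast strain are incubated with test compound. Inhibition of growth is calculated against vehicle-treated controls.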

[7] = NCI Yeast Anticancer Drug Screen. Data for the rad14 strain (AID 159);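 note: 0% = growth of vehicle-treated control cultures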; conditions: S. cerevisiae rad14 strain growth inhibition, active compounds read high
Procedure, shortened: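 Here, inhibition of yeast growth was measured after compound exposure, using a strain with a genetic defect in DNA damage repair and vehicle-treated cultures as the reference.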

[8] = NCI Yeast Anticancer Drug Screen. Data for the sgs1 mgt1 strain (AID 161);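 note: 0% = growth of cultures given vehicle only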; conditions: S. cerevisiae sgs1 mgt1 strain, active compounds read high
Procedure, shortened: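 Genetically altered yeast, compound exposure, growth inhibition relative to vehicle.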

[9] = NCI Yeast Anticancer Drug Screen. Data for the CLN2oe strain (AID 163);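 note: 0% = growth of vehicle-only control cultures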; conditions: S. cerevisiae CLN2oe strain, active compounds read high
Procedure, shortened: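 Strain altered in cell-cycle control, incubated with compound; growth compared to solvent-treated controls.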

[10] = NCI Yeast Anticancer Drug Screen. Data for the cln2 rad14 strain (AID 165);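 note: 0% = growth equal to vehicle treated cultures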; conditions: S. cerevisiae cln2 rad14 strain, active compounds read high
Procedure, shortened: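 The screen exposed genetically defined yeast (cln2 rad14) to test compounds and scored growth inhibition relative to vehicle-treated controls.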

[11] = NCI Yeast Anticancer Drug Screen. Data for the bub3 strain (AID 167); conditions: S. cerevisiae bub3 mutant strain, active compounds read high
Procedure, shortened: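 Whole-cell yeast assay. The mutant strain was incubated with compounds, and growth inhibition was determined by comparison with vehicle-treated cells.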

[12] = NCI Yeast Anticancer Drug Screen. Data for the wt2 strain (AID 169);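 note: 0% = growth of vehicle-treated yeast cultures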; conditions: S. cerevisiae wt2 strain growth inhibition, active compounds read high
Procedure, shortened: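 Steps: yeast strain treated with compound; growth recorded; inhibition calculated relative to cultures given vehicle alone.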

[13] = NCI Yeast Anticancer Drug Screen. Data for the mlh1 strain (AID 171);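 note: 0% = growth of vehicle-treated control cultures of the same strain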; conditions: S. cerevisiae mlh1 strain growth inhibition, active compounds read high
Procedure, shortened: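 Yeast screen: mutant strain plus compound, growth scored against vehicle control wells.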

[14] = NCI Yeast Anticancer Drug Screen. Data for the sgs1 strain (AID 173);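 note: 0% = growth of vehicle-only control cultures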; conditions: S. cerevisiae sgs1 mutant, active compounds read high
Procedure, shortened: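 Inhibition of yeast growth served as the measure. The mutant strain was treated with each compound, and growth was normalised to cultures receiving vehicle alone.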

[15] = NCI Yeast Anticancer Drug Screen. Data for the mlh1 rad18 strain (AID 175); conditions: S. cerevisiae mlh1 rad18 strain growth inhibition, active compounds read high
Procedure, shortened: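 Compound-treated yeast growth, normalised to vehicle controls. Strain bears defined DNA repair mutations.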

[16] = NCI Yeast Anticancer Drug Screen. Data for the rad18 strain (AID 177); conditions: S. cerevisiae rad18 mutant growth inhibition, active compounds read high
Procedure, shortened: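 Inhibition values reflect reduced yeast growth compared with vehicle-treated controls, using a strain engineered with a DNA damage repair defect.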

[17] = at 5.0 µM (retest, dose inferred, filed as 0.5)
[18] = at 50.0 µM (retest, dose inferred, filed as 5.0)

Measured: growth inhibition

O=C(O)c1cccc2cccc(-c3c4ccc(=O)cc-4oc4cc(O)ccc34)c12
active: [1]; at 11.0 µM 79% | [1]; at 33.0 µM 78% | [1]; at 100.0 µM 94% | [2]; at 100.0 µM 94% | [3]; at 11.0 µM 70% | [3]; at 33.0 µM 73% | [3]; at 100.0 µM 93% | [4]; at 11.0 µM 79% | [4]; at 33.0 µM 88% | [4]; at 100.0 µM 96% | [5]; at 11.0 µM 82% | [5]; at 33.0 µM 79% | [5]; [18] 97% | [5]; at 50.0 µM 90.5% | [5]; at 100.0 µM 92% | [6]; at 11.0 µM 85% | [6]; at 33.0 µM 85% | [6]; [18] 94% | [6]; at 50.0 µM 91.5% | [6]; at 100.0 µM 93% | [7]; at 33.0 µM 74% | [7]; at 100.0 µM 93% | [8]; [18] 95% | [9]; at 11.0 µM 70% | [9]; at 33.0 µM 81% | [9]; at 100.0 µM 90% | [10]; [18] 95% | [11]; [17] 72% | [11]; at 11.0 µM 91% | [11]; at 33.0 µM 93% | [11]; [18] 94% | [11]; at 100.0 µM 92% | [12]; at 33.0 µM 85% | [12]; at 100.0 µM 96% | [13]; at 33.0 µM 87% | [13]; at 100.0 µM 91% | [14]; at 11.0 µM 74% | [14]; at 33.0 µM 85% | [14]; at 100.0 µM 95% | [15]; [18] 98% | [15]; at 50.0 µM 90% | [16]; at 11.0 µM 71% | [16]; at 33.0 µM 79% | [16]; at 100.0 µM 94%
inactive: [1]; at 1.2 µM 8% | [1]; at 3.7 µM 33% | [2]; at 1.2 µM -5% | [2]; at 3.7 µM 5% | [2]; at 11.0 µM 54% | [2]; at 33.0 µM 69% | [3]; at 1.2 µM 10% | [3]; at 3.7 µM 29% | [4]; at 1.2 µM 20% | [4]; at 3.7 µM 41% | [5]; at 1.2 µM 29% | [5]; at 3.7 µM 56% | [5]; [17] 29% | [6]; at 1.2 µM 18% | [6]; at 3.7 µM 24% | [6]; [17] 53% | [7]; at 1.2 µM 10% | [7]; at 3.7 µM 13% | [7]; at 11.0 µM 55% | [8]; [17] 1% | [9]; at 1.2 µM 16% | [9]; at 3.7 µM 9% | [10]; [17] 61% | [11]; at 1.2 µM 34% | [11]; at 3.7 µM 69% | [12]; at 1.2 µM 17% | [12]; at 3.7 µM 26% | [12]; at 11.0 µM 48% | [13]; at 1.2 µM 7% | [13]; at 3.7 µM 18% | [13]; at 11.0 µM 63% | [14]; at 1.2 µM 34% | [14]; at 3.7 µM 31% | [15]; [17] 27% | [16]; at 1.2 µM 18% | [16]; at 3.7 µM 23%

COc1cc(NCc2ccc3nc(N)nc(N)c3c2C)cc(OC)c1OC
inactive: [1]; at 1.2 µM 1% | [1]; at 3.7 µM 5% | [1]; at 11.0 µM 17% | [1]; at 33.0 µM 37% | [1]; at 100.0 µM 68% | [2]; at 1.2 µM -1% | [2]; at 3.7 µM -4% | [2]; at 11.0 µM -6% | [2]; at 33.0 µM -7% | [2]; at 100.0 µM 1% | [3]; at 1.2 µM -5% | [3]; at 3.7 µM -4% | [3]; at 11.0 µM -4% | [3]; at 33.0 µM 6% | [3]; at 100.0 µM 27% | [4]; at 1.2 µM -3% | [4]; at 3.7 µM -6% | [4]; at 11.0 µM -7% | [4]; at 33.0 µM -7% | [4]; at 100.0 µM 37% | [5]; at 1.2 µM -3% | [5]; at 3.7 µM -3% | [5]; at 11.0 µM 7% | [5]; at 33.0 µM 28% | [5]; at 50.0 µM -7.65% | [6]; at 1.2 µM -4% | [6]; at 3.7 µM 8% | [6]; at 11.0 µM 39% | [6]; at 50.0 µM 54.6% | [7]; at 1.2 µM -2% | [7]; at 3.7 µM -6% | [7]; at 11.0 µM -8% | [7]; at 33.0 µM -5% | [7]; at 100.0 µM 43% | [8]; at 50.0 µM 0.6% | [9]; at 1.2 µM -8% | [9]; at 3.7 µM -18% | [9]; at 11.0 µM -17% | [9]; at 33.0 µM -16% | [9]; at 100.0 µM 30% | [10]; at 50.0 µM -1.2% | [11]; at 1.2 µM -13% | [11]; at 3.7 µM -15% | [11]; at 11.0 µM -15% | [11]; at 33.0 µM -24% | [11]; at 50.0 µM -46.8% | [11]; at 100.0 µM 43% | [12]; at 1.2 µM -4% | [12]; at 3.7 µM -5% | [12]; at 11.0 µM -7% | [12]; at 33.0 µM -2% | [12]; at 100.0 µM 46% | [13]; at 1.2 µM -4% | [13]; at 3.7 µM -6% | [13]; at 11.0 µM -5% | [13]; at 33.0 µM 5% | [13]; at 100.0 µM 56% | [14]; at 1.2 µM -2% | [14]; at 3.7 µM -2% | [14]; at 11.0 µM 5% | [14]; at 33.0 µM 22% | [15]; at 50.0 µM -74.6% | [16]; at 1.2 µM -6% | [16]; at 3.7 µM -2% | [16]; at 11.0 µM 1% | [16]; at 33.0 µM 20%
active: [5]; at 100.0 µM 78% | [6]; at 33.0 µM 82% | [6]; at 100.0 µM 95% | [14]; at 100.0 µM 75% | [16]; at 100.0 µM 77%
